From PubChem
TDP1 cell noCPT: qHTS for Inhibitors of human tyrosyl-DNA phosphodiesterase 1 (TDP1): qHTS in cells in absence of CPT; DT40 Tdp1-/- hTDP1 cells, no CPT, ATP luminescence, 48 h; Potency, µM (titrated, usually from 46.2 µM), without a hit: top-dose activity change, negative = growth inhibition, actives largely listed as inhibitors; 15% of 420,000 active; AID 686978, 2013; note: potency is the fitted concentration of half-maximal effect; nearly all actives have a fitted effect of over 55% in size
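Cells were dispensed at 400 per well, compounds added by pin tool, plates incubated ≥48 hr at 37 °C, then CellTiter-Glo added for 30 min at room temperature before luminescence reading. Line: DT40 Tdp1-/- complemented with hTDP1; camptothecin omitted.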
IL1B secr inh: inflammasome signaling inhibition, IL-1 beta readout; THP-1 LPS/ATP IL-1B secretion, AlphaLISA, 16 h; stronger effect = lower value; activity change, % at 57.5 µM; 4.7% of 360,000 active; in the data active = activity change below about -50%; inconclusive = mostly about -30% to -49%
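Secreted IL-1B measured by AlphaLISA bead assay after 16 h compound exposure of THP-1 cells; compounds (final up to 57.5 uM) added 1 h before LPS (250 ng/mL) and ATP (1.25 mM) stimulation; lower signal means less secretion.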
HT1080 IDH1KD tx: toxicity to HT-1080 IDH1 knockdown cells (counter line). 2% of 360,000 active. AID 686971. HT-1080 IDH1 knockdown viability, ATP luminescence, 48 h. Potency, µM (highest dose often 46.1 µM), for inactives: top-dose activity, negative = toxicity, usual class: cytotoxic;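 note: potency is the fitted concentration of half-maximal effect; 0% = DMSO wells and -100% = cell-free medium wells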
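Assay cells: HT-1080 with IDH1 knockdown, 750 per well, RPMI/5% FBS. Exposure: 48 h at 37 °C following 2 h pre-incubation. Read: CellTiter-Glo luminescence; fitted concentration-response, curve class assigned.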
DT40 TDP1 CPT: DT40-hTDP1 cell growth loss with CPT; Potency, µM (doses to about 46.2 µM), for inactives: at the top dose activity change, negative = growth inhibition, most hits filed as inhibitors; chicken DT40 Tdp1-/-;hTDP1 cells + 20 nM CPT, ATP luminescence, 48 h; 12% of 420,000 active; note: potency is the fitted concentration of half-maximal effect; nearly all actives have a fitted effect of over 55% in size
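Chicken DT40 Tdp1-/- cells stably complemented with human TDP1 were seeded at 400 cells/well in medium containing 20 nM camptothecin, exposed to pin-transferred compounds, and grown at 37 °C for at least 48 hr. Viability was read as ATP luminescence.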
uPA generation: blocks generation of uPA at the cell surface. cell surface uPA generation assay, qHTS. 0.31% of 330,000 active. Potency, µM (top dose mostly 38.3 µM), for inactives: at the highest dose activity change, negative = inhibition, actives largely listed as inhibitors; active = well fitted inhibition curve with a large enough effect; inconclusive = small, poorly fitted or top-dose-only effect; inactive = no such curve, though single readings can be large or run the other way; tested in mouse RAW 264.7 cells; note: potency is the fitted concentration of half-maximal effect; nearly all actives have a fitted effect of over 55% in size
HT1080NT lethal: kills 2HG-producing HT-1080-NT fibrosarcoma cells. 1.6% of 360,000 active. AID 686970. HT-1080-NT fibrosarcoma viability, CellTiter-Glo ATP luminescence, 48 h. Potency, µM (doses to about 46.1 µM), inactives show top-dose activity, negative = less viability, usual class: cytotoxic;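 note: NT is the 2HG producing partner of a matched IDH1 knockdown line; potency is the fitted concentration of half-maximal effect; 0% = DMSO-treated cells and -100% = media-only wells without cells; nearly all actives have a fitted effect of over 55% in size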
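Toxicity toward the 2HG-producing NT line was scored as %Activity, normalised to DMSO and no-cell wells, from CellTiter-Glo luminescence after 48 hours' treatment.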
Active calls of the source: *; ? = inconclusive; nt = no result shown; [ ] = dose if it differs, or a comment. Rows were chosen to be rich in hits. Some 19% of all compounds tested hit in one or more screens of this group. Unless noted, calls come from the whole dose curve; as a rule, active = well fitted curve in the direction sought with a large enough effect; inconclusive = small, poorly fitted or top-dose-only effect, or another doubt; inactive = no such curve, though single readings can be large; an effect the other way counts as inactive or inconclusive. Unless noted, % is set by controls: 0 for no effect and ±100 for the full control effect.

SMILES	TDP1 cell noCPT	IL1B secr inh	HT1080 IDH1KD tx	DT40 TDP1 CPT	uPA generation	HT1080NT lethal
Cc1ccc(-n2[nH]c(C)c(C=Nc3cc(C)ccn3)c2=O)cc1	?	0	23µM*	?	-8%	10µM*
COc1ccc(-n2ccn(Cc3ccccc3C)c(=O)c2=O)cc1	0%	nt	nt	1%	nt	nt
CCN1N=C(c2ccccc2)Cn2c1nc1ccccc12	16µM*	1	-12%	?	-7%	-9%
CC(C)Nc1nc(Nc2ccc(C(N)=O)cc2)c2sccc2n1	?	22	0%	26µM*	nt	23%
c1ccc2c(NCCN3CCOCC3)nc(-c3ccoc3)nc2c1	-5%	nt	nt	16%	nt	nt
COc1ccc(N2CCN(C(=O)c3ccc(COc4ccc([N+](=O)[O-])cc4)o3)CC2)cc1	10µM*	-27	-14%	10µM*	-14%	-2%
Cc1ccc(-n2ncc(C(=O)Nc3cc(Cl)cc(Cl)c3)c2C2CCNCC2)cc1C	?	-19	21µM*	?	11µM*	?
COc1ccc(CN2CCN(C(C)=O)CC2)cc1OC1CCN(C(=O)c2ccc3ccccc3n2)CC1	-7%	nt	nt	1%[9.04 µM]	nt	nt
CC(C)(CNC(=O)c1ccc(-c2ccccc2Cl)o1)N1CCOCC1	?	-56*	-10%	-29%	-9%	1%
CCCOC(=O)CSC1=C(C#N)C(c2ccc3c(c2)OCO3)CC(=O)N1 (configuration not stated)	23µM*	-11	?	18µM*	-11%	?
CCOc1ccc(NC(=O)Cn2c(=O)n(CC(=O)NCc3ccccc3Cl)c(=O)c3sccc32)cc1	-14%	nt	nt	4%	nt	nt
CC(C)NC(=O)c1cc(C2CCCCN2C(=O)c2cc(C(C)(C)C)nn2C)on1 (configuration not stated)	13µM*	22	-2%	?	nt	9%
CCc1ccc(-c2nnn(CC(=O)N(C3CCCC3)C3CCS(=O)(=O)C3)n2)cc1 (configuration not stated)	6%	5	-1%	-7%	3%	18%[9.24 µM]
CCCCC[n+]1cccc2c3ccccc3ccc21	0.0073µM*	-77*	9.2µM*	0.52µM*	?	?
CCc1ccc(-c2nc3c(c(SCc4ccc(F)cc4)n2)Cc2c(CO)cnc(C)c2O3)cc1	-19%	nt	nt	-4%	nt	nt
O=C1C2CC3CC1CC(O)(C3)C2	7%	nt	nt	-2%	nt	nt
O=C(Nc1ccccc1)C1=C[C@@H](c2ccc(C(F)(F)F)cc2)C[C@@H](OCc2ccc(CO)cc2)O1	18µM*	-22	-27%	23µM*	-30%	?
CCCc1nn2c(=O)cc(COC(=O)c3cccc(NC(=O)c4ccc(OCC)cc4)c3)nc2s1	-19%	nt	nt	-10%	nt	nt
CCOC(=O)N1CCC(NC(=O)c2cnn(-c3ccccc3)c2C2CCN(C(=O)OC(C)(C)C)CC2)CC1	-7%	nt	nt	-10%	nt	nt
CC(C)(C)C(=O)OCC1OC(n2cnc(C(N)=O)n2)C(O)C1O (configuration not stated)	?	7	7%	16µM*	14%	3%
CCOC(=O)c1c(C)oc2nc(C)nc(NCCc3ccc(OC)c(OC)c3)c12	18µM*	nt	nt	21µM*	nt	nt
COc1ccccc1NC(=O)CSc1nc2sc(C)c(C)c2c(=O)n1C	13µM*	48	-2%	21µM*	6%	10%
Cc1ccc(S(=O)(=O)N(C)c2ccc(C(=O)NCc3cccnc3)cc2)cc1	?	44	-19%	?	0%	-2%
CCn1c(SCC(=O)Nc2ccc(F)cc2)nnc1-c1cnccn1	15%	-15	0%	-24%	3%	-1%
COc1ccc2nc3oc(C(=O)NCc4ccccc4OC)cc3cc2c1	1%	nt	nt	9%	nt	nt
SMILES	TDP1 cell noCPT	IL1B secr inh	HT1080 IDH1KD tx	DT40 TDP1 CPT	uPA generation	HT1080NT lethal
Cc1ccc(-c2nc(SC(C)C(=O)c3c(N)n(C)c(=O)n(C)c3=O)n[nH]2)cc1 (configuration not stated)	23µM*	28	8%	?	0%	4%
COc1ccc(N2CCN(CCNC(=O)c3ccc4nc5ccccc5c(=O)n4c3)CC2)cc1	1%	13	13%	-26%	-13%	17%
C(=N\Nc1nc(-c2ccccc2)cs1)/c1ccco1	15µM*	-21	-14%	21µM*	2%	-13%
Cc1ccc(S(=O)(=O)N2CC3(O)CN(C(=O)OC(C)C)N(C(=O)OC(C)C)CC3(OC(=O)Nc3c(C)noc3C)C2)cc1 (configuration not stated)	?	-16	10%	?	nt	11%
O=C(CCc1nc2ccccc2c(=O)[nH]1)NCCN1C(=O)S/C(=C\c2ccc(OC(F)F)cc2)C1=O	18µM*	8	?	?	-4%	-17%
CS(=O)(=O)c1ccc(NC(=O)C2CC(=O)N(c3ccc4c(c3)OCCO4)C2)cc1 (configuration not stated)	-15%	-3	3%	-1%	2%	-1%
c1ccc(COc2ccc(CNn3cnnc3)cc2)cc1	-11%	11	2%	-7%	2%	-2%
O=C(Nc1ccc2nc(SCC(=O)N3CCOCC3)sc2c1)c1ccc(Br)cc1	2.3µM*	nt	nt	?	nt	nt
OCCC1CN(Cc2nc(-c3ccccc3)cs2)CCN1Cc1ccc(F)cc1 (configuration not stated)	16µM*	-76*	-17%	23µM*	-2%	-23%
O=C(NCCc1cccc(F)c1)C1CCC(=O)N(CCCc2ccccc2)C1 (configuration not stated)	?	14	3%	18µM*	5%	4%
COc1cccc(-c2noc(-c3ccc(Cl)nc3)n2)c1	-18%	-75*	-3%	?	-4%	4%
COc1ccc(-c2nn(-c3ccccc3)cc2/C=C/C(=O)N(C)CC(=O)Nc2cccc(F)c2)cc1OC	?	?	-25%	?	-13%	-22%
COc1ccc(N(CC(=O)NCCc2ccccc2)S(=O)(=O)c2c(C)nn(C)c2C)cc1	?	nt	nt	-12%	nt	nt
N#Cc1c(-c2ccccc2)nc(SCc2ccc(Cl)cc2)[nH]c1=O	-26%	-54*	-17%	-2%	-1%	-21%
CCCCc1ncc(CN2CCC(n3nccc3NC(=O)c3ccccc3OC)CC2)[nH]1	15µM*	0	1%	?	1%	0%
